In PubChem BioAssay (NCATS):
Results filed as inconclusive are left out. Entries that show only a call come without a potency. Activity calls are given as the source filed them. Unless noted, the call rests on the fitted dose curve; in most records, active means well fitted curve in the direction sought with a large enough effect; inconclusive means small, poorly fitted or top-dose-only effect, or another doubt; inactive means no such curve, though single readings can be large; an effect the other way counts as inactive or inconclusive.

How the values were obtained:
[1] = Cell Proliferation Assay against the TMD8 Cell Line (AID 651645); settings: TMD8 DLBCL cell line proliferation/viability; at 46.1 µM (top of the series);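 further: cells exposed to compound for 48 h before reading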
In short: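 Cell viability of the ABC DLBCL line TMD8 is measured by CellTiter-Glo luminescence following a 48-hour incubation with compound. Percent activity uses DMSO as 100% and 9.2 uM bortezomib (final) as 0%.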

[2] = Cell Proliferation Assay against the HBL1 Cell Line (AID 651646); settings: HBL1 DLBCL cells; at 46.1 µM (top of the series);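 further: cells exposed to compound for 48 h before reading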
In short: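 500 log-phase HBL1 cells per well in phenol red-free RPMI with 5% FBS were treated with compounds for 48 h at 37 °C, 5% CO2. Viability was read by CellTiter-Glo luminescence, normalized to DMSO (100%) and 9.2 uM bortezomib final (0%).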

[3] = Cell Proliferation Assay against the TMD8 Cell Line (Caspase readout at 8 hrs) (AID 651713); settings: TMD8 lymphoma cells, caspase activation luminescence; further: potency means the concentration at half of the fitted maximal effect
In short: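 Percent activity derived from Caspase-Glo signal, DMSO set to 0% and bortezomib (9.2 uM final) to 100%. TMD8 cells were exposed to compound for 8 h in RPMI with 5% FBS.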

[4] = target: Tyrosine-protein kinase Yes (Homo sapiens) (UniProt P07947); experiment: qHTS for small molecule inhibitors of Yes1 kinase: Primary Screen (AID 686947); further: nearly all actives have a fitted effect of over 60% in size
In short: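 ADP-Glo luminescence readout; final 4 nM Yes1, 0.1 mM ATP, 0.3 mg/mL poly(E4Y), Tris pH 7.5, MgCl2, DTT, Brij-35. 20 min compound preincubation, 60 min reaction at RT. Normalized to DMSO wells with and without enzyme.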

[5] = qHTS for small molecule inhibitors of Yes1 kinase: Counter Assay (AID 686950);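 further: no kinase present so only ADP-Glo detection of a fixed ADP amount is tested; luminescence from ADP-Glo reporting ADP in a fixed ATP and ADP mixture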
In short: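 Enzyme-free ADP-Glo interference check: compounds were preincubated 20 min in buffer, then an ATP/ADP mix (0.08 mM ATP, 0.02 mM ADP final) was added for 60 min at room temperature before two-step ADP-Glo luminescence detection.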

[6] = qHTS Assay for Identifying Gametocytocidal Compounds (AID 743244); further: potency means the concentration at half of the fitted maximal effect; settings: P. falciparum 3D7 stage III-V gametocytes, alamarBlue, 72 h
In short: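 Compounds are pinned into medium, gametocytes (stage III–V, 3D7, 20,000 cells/well) added, and plates held 72 h at 37 °C in 5% CO2. AlamarBlue follows for 24 h before fluorescence reading.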

[7] = target: Calcium and integrin-binding protein 1 (Homo sapiens) (UniProt Q99828); experiment: Confirmatory qHTS for Identification of Calcium Integrin Binding Protein 1 (CIB1) Competitor (AID 1508617); settings: CIB1 binding competition assay, biochemical qHTS; further: potency means the concentration at half of the fitted maximal effect; nearly all actives have a fitted effect of over 65% in size
In short: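 Confirmatory qHTS measures displacement of a FITC-alphaIIb peptide (100 nM) from CIB1-GST (1 uM) by fluorescence polarization. Calcium-containing HEPES buffer, pH 7.4; two 15 min room-temperature incubations.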

[8] = Confirmatory qHTS for activators (rescue) of SARS-CoV-2 Cytopathic Effect (CPE) (AID 1508606; calls by dose curve; further: potency means the concentration at half of the fitted maximal effect; nearly all actives have a fitted effect of over 70% in size)
[9] = target: Cytochrome P450 2C19 (Homo sapiens) (UniProt P33261); experiment: qHTS for inhibitors of CYP2C19 against the NCATS DSHEA and TCM libraries (AID 1919974);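 further: luminescence from luciferin released by CYP2C19 oxidation of a pro-luciferin substrate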
In short: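 Light output from converted D-luciferin reports remaining CYP activity. Compounds preincubate with enzyme and substrate for 15 min; NADPH regeneration (1x final) runs the reaction for 30-45 min.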

[10] = KB-8-5-11 P-gp reporter qHTS against the NCATS DSHEA and TCM libraries (AID 1919977)
In short: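 Viability of drug-resistant KB-8-5-11 cells is measured by CellTiter-Glo luminescence following roughly 72 h treatment at 37C. Substances were titrated, with bortezomib as intraplate control.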

[11] = Dual reporter qHTS for agonist of Pregnane X Receptor (hPXR) against the NCATS DSHEA and TCM libraries: Fluorescence readout (AID 1920058)
In short: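 Measures viability of the PXR reporter HepG2 line by protease-substrate fluorescence (405/540 nm), taken 1 h after CellTiter-Fluor addition. Substances are tested as concentration series over a ~24 h exposure, with rifampicin as agonist control.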

[12] = target: Nuclear receptor subfamily 1 group I member 2 (Homo sapiens) (UniProt O75469); experiment: Dual reporter qHTS for agonist of Pregnane X Receptor (hPXR) against the NCATS DSHEA and TCM libraries: Luminescence readout (AID 1920059)
In short: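 hPXR-LucHepG2 cells in phenol red-free DMEM with 5% charcoal-stripped FBS, 2000 cells/well, attached 5 h, then exposed 24 h at 37C to compounds; rifampicin as positive agonist control (2.8 nM–92 uM). Luciferase luminescence read.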

[13] = target: D(1A) dopamine receptor (Homo sapiens) (UniProt P21728); experiment: HTS Assay for Allosteric Agonists of the Human D1 Dopamine Receptor: Primary Screen for Potentiators (AID 488982)
In short: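 Tetracycline-induced HEK293 T-REx cells force-coupled to calcium signalling were incubated overnight at 30 C and dye-loaded at room temperature. Calcium flux over 180 s after compound addition flagged agonists; a further 180 s read after EC20 dopamine flagged potentiators.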

[14] = Cytotoxicity counterscreen for NFkB agonists and antagonists (AID 624476)
[15] = qHTS Assay for Identification of Small Molecule Agonists for NFkB Signaling Pathway. (AID 624478);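 further: compounds tested together with TNF alpha at its EC50 of 10 pM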
In short: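 Cells carrying an NFkB response element-driven beta-lactamase gene are co-treated with compound and 10 pM TNF alpha for 5 h, and reporter activity is then read as 460 and 530 nm fluorescence.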

[16] = qHTS Assay for Identification of Small Molecule Antagonists for NFkB Signaling Pathway. (AID 624479; calls by dose curve;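 further: pathway stimulated with TNF alpha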)
[17] = qHTS Assay for Identification of Small Molecule Agonists for Hypoxia Response Element Signaling Pathway (AID 914; active means well fitted activation curve with a large enough effect in the signal ratio, with a control signal flat, not every such curve was filed as active; the % refers to the signal ratio); settings: ME-180 (cervical carcinoma) HRE-bla reporter, beta-lactamase ratio, CoCl2, 17 h; activation: stronger effect = higher value
In short: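 HRE-bla ME-180 assay for agonist-like enhancement of an EC50 CoCl2 stimulus: 17 h at 37 degrees Celsius, CCF4 for 2.5 h, ratiometric 460/530 nm signal converted to %Activity and fitted to AC50.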

[18] = target: Pyruvate kinase PKM (Homo sapiens) (UniProt P14618); experiment: qHTS Assay for Inhibitors of Human Muscle Pyruvate Kinase (AID 958); settings: purified human PKM enzyme activity
In short: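 Screening used highly purified human pyruvate kinase M2 under submaximal activity, with PEP at its Km and ADP below Km. After an hour at room temperature, ATP was read by luciferase luminescence.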

[19] = target: Pyruvate kinase (Leishmania mexicana) (UniProt Q27686); experiment: qHTS Validation Assay for Activators of Leishmania Mexicana Pyruvate Kinase (AID 959)
In short: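 Eight-point qHTS titrations; enzyme 0.2 nM LmPYK (E451W mutant); substrates 0.5 mM PEP, 0.1 mM ADP; 7 mM MgCl2; 1 h room temperature; PKLight luminescence normalized to neutral control.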

[20] = qHTS Assay for Identification of Small Molecule Antagonists for NFkB Signaling Pathway (AID 895; active means well fitted inhibition curve with a large enough effect in the signal ratio, with a control signal flat, not every such curve was filed as active; the % refers to the signal ratio)
In short: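 NFkB-bla ME-180 cervical carcinoma cells with beta-lactamase reporter under NFkB response element; compounds added, then TNF alpha at 10 pM final (EC50), 5 h at 37 C. LiveBLAzer substrate 2 h, room temperature; emission 460/530 nm at 405 nm excitation.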

Chain of Calcium and integrin-binding protein 1 (Homo sapiens) (Q99828 whole entry, looked up): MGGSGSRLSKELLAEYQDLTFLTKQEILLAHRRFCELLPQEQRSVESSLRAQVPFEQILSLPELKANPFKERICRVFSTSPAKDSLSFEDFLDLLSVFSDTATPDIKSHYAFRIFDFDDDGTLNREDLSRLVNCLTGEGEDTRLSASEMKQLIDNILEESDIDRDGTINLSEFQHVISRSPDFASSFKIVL
Chain of Tyrosine-protein kinase Yes (Homo sapiens) (P07947 whole entry, looked up): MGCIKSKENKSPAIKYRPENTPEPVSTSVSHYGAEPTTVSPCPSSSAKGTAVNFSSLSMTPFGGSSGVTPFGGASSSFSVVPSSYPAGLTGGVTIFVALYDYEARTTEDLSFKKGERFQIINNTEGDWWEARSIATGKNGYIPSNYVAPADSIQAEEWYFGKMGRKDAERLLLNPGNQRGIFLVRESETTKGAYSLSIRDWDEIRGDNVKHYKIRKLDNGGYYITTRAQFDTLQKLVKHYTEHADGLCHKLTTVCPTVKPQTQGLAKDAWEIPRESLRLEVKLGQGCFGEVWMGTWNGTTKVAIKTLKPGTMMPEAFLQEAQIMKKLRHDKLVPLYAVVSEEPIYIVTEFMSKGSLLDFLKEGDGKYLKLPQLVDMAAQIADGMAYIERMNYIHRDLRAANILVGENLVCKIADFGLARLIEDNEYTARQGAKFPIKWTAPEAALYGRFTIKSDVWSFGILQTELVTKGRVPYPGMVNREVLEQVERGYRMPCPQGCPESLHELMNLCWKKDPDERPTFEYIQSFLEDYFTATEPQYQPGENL
Chain of D(1A) dopamine receptor (Homo sapiens) (P21728 whole entry, looked up): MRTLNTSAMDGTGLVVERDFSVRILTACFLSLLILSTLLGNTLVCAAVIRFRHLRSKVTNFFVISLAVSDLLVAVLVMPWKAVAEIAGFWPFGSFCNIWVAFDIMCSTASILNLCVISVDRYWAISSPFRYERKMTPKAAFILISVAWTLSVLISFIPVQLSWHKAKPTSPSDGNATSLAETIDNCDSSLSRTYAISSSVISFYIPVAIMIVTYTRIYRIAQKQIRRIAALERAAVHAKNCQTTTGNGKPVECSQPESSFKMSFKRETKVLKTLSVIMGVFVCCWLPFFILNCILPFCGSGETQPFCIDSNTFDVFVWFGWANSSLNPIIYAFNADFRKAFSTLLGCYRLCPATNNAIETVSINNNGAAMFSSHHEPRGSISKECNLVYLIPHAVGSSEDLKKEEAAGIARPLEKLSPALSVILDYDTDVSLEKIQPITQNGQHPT
Chain of Pyruvate kinase (Leishmania mexicana) (Q27686 2-499 E452W): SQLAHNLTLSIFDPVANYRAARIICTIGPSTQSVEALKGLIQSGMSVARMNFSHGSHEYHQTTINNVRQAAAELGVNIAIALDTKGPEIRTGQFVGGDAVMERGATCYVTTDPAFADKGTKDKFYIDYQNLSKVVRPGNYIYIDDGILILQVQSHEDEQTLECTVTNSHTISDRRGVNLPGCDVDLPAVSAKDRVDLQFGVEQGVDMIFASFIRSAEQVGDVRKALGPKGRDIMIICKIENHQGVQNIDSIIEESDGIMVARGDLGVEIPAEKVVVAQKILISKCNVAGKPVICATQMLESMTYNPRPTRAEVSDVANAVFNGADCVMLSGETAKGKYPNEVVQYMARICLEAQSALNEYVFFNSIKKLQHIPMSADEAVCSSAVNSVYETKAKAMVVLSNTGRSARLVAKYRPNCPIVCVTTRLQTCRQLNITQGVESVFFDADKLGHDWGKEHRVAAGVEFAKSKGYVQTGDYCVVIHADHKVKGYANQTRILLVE
Chain of Pyruvate kinase PKM (Homo sapiens) (P14618 whole entry, looked up): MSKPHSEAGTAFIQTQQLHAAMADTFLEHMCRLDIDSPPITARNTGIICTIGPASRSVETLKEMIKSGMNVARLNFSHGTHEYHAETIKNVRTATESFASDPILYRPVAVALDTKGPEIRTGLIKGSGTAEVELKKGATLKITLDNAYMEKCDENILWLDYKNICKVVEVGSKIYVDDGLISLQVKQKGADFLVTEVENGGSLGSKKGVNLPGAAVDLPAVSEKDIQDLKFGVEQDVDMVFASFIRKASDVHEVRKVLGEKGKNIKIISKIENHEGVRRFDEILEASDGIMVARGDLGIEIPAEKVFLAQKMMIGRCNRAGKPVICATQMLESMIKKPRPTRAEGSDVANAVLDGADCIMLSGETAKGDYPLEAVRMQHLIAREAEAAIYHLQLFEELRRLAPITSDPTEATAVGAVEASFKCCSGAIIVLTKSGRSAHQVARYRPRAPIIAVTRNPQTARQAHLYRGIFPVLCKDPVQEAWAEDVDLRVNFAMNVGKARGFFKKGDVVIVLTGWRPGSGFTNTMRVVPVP
Chain of Nuclear receptor subfamily 1 group I member 2 (Homo sapiens) (O75469 whole entry, looked up): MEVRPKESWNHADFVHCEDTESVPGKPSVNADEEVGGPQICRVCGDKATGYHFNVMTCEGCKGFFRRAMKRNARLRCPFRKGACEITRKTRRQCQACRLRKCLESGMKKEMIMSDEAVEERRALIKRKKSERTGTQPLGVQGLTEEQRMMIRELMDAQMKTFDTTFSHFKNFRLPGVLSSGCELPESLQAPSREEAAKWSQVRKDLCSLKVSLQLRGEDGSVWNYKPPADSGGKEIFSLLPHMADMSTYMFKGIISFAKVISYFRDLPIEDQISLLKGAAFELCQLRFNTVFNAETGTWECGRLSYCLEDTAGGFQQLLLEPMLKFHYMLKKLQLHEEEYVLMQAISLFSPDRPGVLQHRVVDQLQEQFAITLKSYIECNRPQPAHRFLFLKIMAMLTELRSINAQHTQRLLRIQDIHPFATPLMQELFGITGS
Chain of Cytochrome P450 2C19 (Homo sapiens) (P33261 whole entry, looked up): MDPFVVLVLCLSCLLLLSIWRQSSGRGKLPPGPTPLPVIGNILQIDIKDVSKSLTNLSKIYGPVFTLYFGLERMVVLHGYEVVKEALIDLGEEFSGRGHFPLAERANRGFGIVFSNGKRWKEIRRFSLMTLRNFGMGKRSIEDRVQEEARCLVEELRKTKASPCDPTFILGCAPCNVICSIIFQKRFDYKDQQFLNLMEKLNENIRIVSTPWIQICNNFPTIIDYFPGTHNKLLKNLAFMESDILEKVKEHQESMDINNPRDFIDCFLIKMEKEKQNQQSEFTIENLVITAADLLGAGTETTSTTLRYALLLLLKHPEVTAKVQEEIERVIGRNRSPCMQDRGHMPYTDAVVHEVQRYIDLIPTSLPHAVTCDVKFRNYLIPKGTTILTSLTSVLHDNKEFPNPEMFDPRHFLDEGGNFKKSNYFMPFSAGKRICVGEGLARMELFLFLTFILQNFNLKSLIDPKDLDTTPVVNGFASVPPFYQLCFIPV

Q: With COC(=O)[C@]12CCC(C)(C)C[C@H]1[C@H]1C(=O)C=C3[C@@]4(C)C=C(C#N)C(=O)C(C)(C)[C@@H]4CC[C@@]3(C)[C@]1(C)CC2 as the compound, how does the viability (% of control) [1] read?
A: The viability (% of control) was 0.135%.

Q: What about the viability, percent of control [2] of the same compound?
A: The viability, percent of control was 1.52%.

Q: And the Potency [3]?
A: The Potency was 0.662 µM (active).

Q: And the outcome [4]?
A: The outcome was “inactive”.

Q: What about the outcome [5] of the same compound?
A: Its outcome is “inactive”.

Q: And the Potency [6]?
A: Its Potency is 5.01 µM (active).

Q: What about the Potency [7] of the same compound?
A: Its Potency is 10 µM (active).

Q: Which Potency [8] does the source give for CCCCCCC(C)(C)c1cc(O)c2c(c1)OC(C)(C)C1CC=C(CO)C[C@H]21 (stereo not given in full) here?
A: Its Potency is 10 µM (active).

Q: Which results are given for N#CC(O[C@@H]1O[C@H](CO[C@@H]2O[C@H](CO)[C@@H](O)[C@H](O)[C@H]2O)[C@@H](O)[C@H](O)[C@H]1O)c1ccccc1 (stereo not given in full)?
A: Potency [9]: inactive; Potency [10]: inactive; outcome [11]: inactive; Potency [12]: inactive

Q: For CC12CCC3C(CCC4=C(O)C(=O)CCC43C)C1CCC2=O (stereo not given), which outcome [13] is on record?
A: Its outcome is “inactive”.

Q: What about the outcome [14] of the same compound?
A: Its outcome is “inactive”.

Q: What about the outcome [15] of the same compound?
A: Its outcome is “inactive”.

Q: And the outcome [16]?
A: Its outcome is “inactive”.

Q: Which activation [17] does the source give for NNCc1cccc(O)c1 here?
A: The activation was 15.1% (inactive).

Q: What about the Potency [18] of the same compound?
A: Its Potency is 15.8 µM (active).

Q: What about the outcome [19] of the same compound?
A: The outcome was “inactive”.

Q: With CCCN(CCC)C(=O)Cc1c(-c2ccc(Cl)cc2)nc2c(Cl)cc(Cl)cn12 as the compound, how does the Potency [20] read?
A: The Potency was “inactive”.
